Experiment [1] is described as follows: blockers of polyQ-driven CASP3 activation – cell-based (AID 1583). As to conditions: polyglutamine-induced caspase-3 activation, cell assay; stronger effect = higher value;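 tested at 10 µM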.
Experiment [2] can be described thus: yeast 75Q aggregation reduction – 75Q-TubU reporter (AID 1593). The conditions noted are these: Yeast 75Q polyglutamine aggregation reporter.
Experiment [3] in a line: restoration of touch response, mutant HTT neurons – whole organism, C. elegans mechanosensory neurons, N-terminal huntingtin (AID 1599). As to conditions: C. elegans polyQ-huntingtin mechanosensory neurons, stronger effect = higher value.
Experiment [4] is described as follows: blockers of cytochrome c efflux from mitochondria – biochemical, purified mitochondria (AID 1603).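 Also: mouse liver mitochondria challenged with calcium chloride; signal normalized to the plate average as 100%.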 The conditions noted are these: stronger effect = lower value.
Experiment [5] in a line: polyglutamine aggregate formation blockers (AID 1604). The conditions noted are these: polyglutamine-induced protein aggregation inhibition assay; stronger effect = higher value; tested at 2.5 µM.

These results are taken from PubChem BioAssay.

For part of these data: Potency and affinity values are given separately.

For the molecule `NC(=O)NO`, in experiment [1], the inhibition is -0.33%. Also, in experiment [2], the score is 1.4. This molecule registered a rescue above control in experiment [3] of -1.6. Further, the cytochrome c release ratio in experiment [4] was found to be 0.82. For the same molecule, the inhibition of aggregation in experiment [5] came out at 85.9%.
In the same order, the values of `CSc1ccc2c(c1)C(N1CCN(C)CC1)Cc1ccccc1S2` (stereo not given) are 7.11%, 0.84, 0, 4.27 and 80.6%.
For `COc1ccc(C2C(=O)c3ccccc3C2=O)cc1`, the inhibition in experiment [1] was 2.6%. In experiment [2], this molecule had a score of 0.47. Further, the rescue above control in experiment [3] is -9.34. The cytochrome c release ratio in experiment [4] is 1.11. Also, in experiment [5], the inhibition of aggregation is 79.6%.
On the same counts, the results for `Nc1nc2c(c(=O)[nH]1)N(C=O)C(CNc1ccc(C(=O)N[C@@H](CCC(=O)O)C(=O)O)cc1)CN2` (stereo not given in full) are 16.8%, 2.89, -4.97, 1.12 and 35%.
For the molecule `OC[C@H]1O[C@@H](O[C@@H]2[C@@H](CO)O[C@](O)(CO)[C@H]2O)[C@H](O)[C@@H](O)[C@H]1O`, the inhibition in experiment [1] is -7.91%. Moreover, in experiment [2], the score worked out at 1.23. For the same molecule, in experiment [3], the rescue above control was -9.67. Besides, the cytochrome c release ratio in experiment [4] is 1.19. Moreover, the inhibition of aggregation in experiment [5] is 51.2%.
On the same counts, the results for `O=C(O)CCCCCCCC(=O)O` are -26.7%, 1.02, 10.4, 1.16 and 79.6%.
On the same counts, the results for `COc1ccc2[nH]cc(CCNC(C)=O)c2c1` are -10%, 1.34, 0.33, 0.49 and 46.1%.
On the same counts, the results for `COc1ccc(CCN(C)CCCC(C#N)(c2ccc(OC)c(OC)c2)C(C)C)cc1OC` (stereo not given) are 15.1%, 1.28, 2.45, 0.62 and 62.8%.
With `NC(Cc1ccc(Cl)cc1)C(=O)O` (stereo not given), in experiment [1], the inhibition came to 2.04%. In addition, in experiment [2], the score came to 1.27. Moreover, the rescue above control in experiment [3] worked out at 22.3. In experiment [4], the cytochrome c release ratio amounted to 0.79. Further, the inhibition of aggregation in experiment [5] was 83.3%.
In the same order, the values of `C[n+]1ccccc1/C=N/O` are 17.5%, 1.27, 6.93, 1.18 and 91.3%.
On to `CCOC(N)=O`, for which the inhibition in experiment [1] was -5.88%. The molecule also registered a score in experiment [2] of 1.23. Besides, the rescue above control in experiment [3] was -10. In addition, the cytochrome c release ratio in experiment [4] amounted to 0.98. Also, the inhibition of aggregation in experiment [5] was determined as 58.9%.
On the same counts, the results for `CCCN(CCC)C(=O)C(CCC(=O)O)NC(=O)c1ccccc1` (stereo not given) are 14.9%, 1.14, -3.65, 1.15 and 68.3%.
On the same counts, the results for `O=C(CCBr)N1CCN(C(=O)CCBr)CC1` are -31.6%, 0.93, 9.78, 0.86 and 52.8%.
In the same order, the values of `C=CCSCC1Nc2cc(Cl)c(S(N)(=O)=O)cc2S(=O)(=O)N1` (stereo not given) are -19.5%, 0.96, 4.12, 0.99 and -7.48%.
With `Oc1c(Br)cc(Br)c2cccnc12`, in experiment [1], the inhibition was determined as 46.3%. This molecule also showed a score in experiment [2] of -0.06. Moreover, the rescue above control in experiment [3] worked out at 10.9. Besides, in experiment [4], the cytochrome c release ratio was 2. In addition, the inhibition of aggregation in experiment [5] was 80.3%.
On the same counts, the results for `Cc1cc(C)nc(NS(=O)(=O)c2ccc(N)cc2)n1` are 5.54%, 1.45, -12.8, 1.13 and 22.2%.
In the same order, the values of `O=c1c(O)c(-c2ccc(O)c(O)c2)oc2cc(O)cc(O)c12` are 24.5%, 1.53, 8.75, 1.04 and 87.3%.
For `O=C1OC(c2ccc(O)cc2)(c2ccc(O)cc2)c2ccccc21`, in experiment [1], the inhibition was -3.42%. In experiment [2], this molecule displayed a score of 1.29. The molecule further came in with a rescue above control in experiment [3] of 8.67. For the same molecule, in experiment [4], the cytochrome c release ratio came out at 4.22. For the same molecule, in experiment [5], the inhibition of aggregation amounted to 70.1%.
